Laboratory results as given in PubChem BioAssay AID624169 (The Scripps Research Institute Molecular Screening Center, 2012).
In all, about 360,000 compounds went through this assay and about 2,400 (0.67%) were called active. The sample holds actives, similar compounds and a random draw of the others, so the mix is not that of the screen. Unmarked numbers belong to inactive results.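 How the source made its calls: active means activation above a run cutoff, the mean activation of all tested compounds plus 3 SD (cut at about 14% in these data); inactive means the rest.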

What follows are compounds tested against 5-hydroxytryptamine receptor 2A (Mus musculus) (UniProt P35363) (assay: mouse Htr2a agonists via beta-arrestin recruitment, primary screen, cell-based, luminescence (AID 624169;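 further: 0% = plate median of compound wells and 100% = 30 µM serotonin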)). Settings: CHO-K1 mHTR2A beta-arrestin complementation, at 7.6 µM, stronger effect = higher value, percent of 30 µM serotonin response.
5-hydroxytryptamine receptor 2A (Mus musculus), sequence (P35363 whole entry, looked up): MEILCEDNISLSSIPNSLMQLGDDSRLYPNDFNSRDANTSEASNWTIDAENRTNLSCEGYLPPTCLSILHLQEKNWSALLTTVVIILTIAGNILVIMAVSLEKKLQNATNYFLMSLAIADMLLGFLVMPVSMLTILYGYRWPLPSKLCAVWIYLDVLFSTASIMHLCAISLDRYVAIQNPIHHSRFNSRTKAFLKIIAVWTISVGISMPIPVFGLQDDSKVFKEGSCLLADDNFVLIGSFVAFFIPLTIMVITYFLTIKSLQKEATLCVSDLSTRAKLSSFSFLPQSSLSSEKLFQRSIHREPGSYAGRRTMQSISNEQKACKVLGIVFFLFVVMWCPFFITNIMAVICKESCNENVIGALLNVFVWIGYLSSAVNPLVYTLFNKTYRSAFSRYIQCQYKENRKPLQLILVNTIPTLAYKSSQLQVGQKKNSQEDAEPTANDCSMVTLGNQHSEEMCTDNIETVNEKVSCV

SMILES	activation
CN1CCN(C(=O)/C(=C\c2cccs2)NC(=O)c2cccs2)CC1	-0.61%
COc1cc(Cl)ccc1OCc1cc(C(=O)N(C)CCc2c(C)n[nH]c2C)no1	-10.7%
COC(=O)c1ccc2nc(-c3ccccc3)c(Cc3ccc(OC)cc3C)n2c1	-0.62%
COc1cc(OC)c(OC)cc1CN1CCN(C(=O)c2cccc3ccccc23)CC1	0.49%
CC(C)(C)C(=O)OCc1nc(-c2ccc(O)c(O)c2)cs1	14.9% (active)
C[C@H](CO)N1C[C@H](C)[C@@H](CN(C)S(=O)(=O)c2ccc(F)cc2)Oc2c(NC(=O)Nc3ccccc3)cccc2C1=O	1.16%
O=C(NCCCN1CCCCCC1)C1CC(=O)N(C2CCCC2)C1 (stereo unspecified)	2.65%
Cc1ccc(S(=O)(=O)C2C(=O)NC3(C)CC2c2ccccc2O3)cc1 (stereo unspecified)	-3.98%
Cc1ccc(C(=O)N/C(=C/c2cccs2)C(=O)N2CCCCC2)cc1	19.9% (active)
COCCN(Cc1cc2cc3c(cc2nc1Cl)OCO3)C(=O)c1cccc(C)c1	16.6% (active)
O=C(NCc1ccccc1Cl)C1CCN(S(=O)(=O)N2CCOCC2)CC1	2.15%
O=[N+]([O-])c1cccc(S(=O)(=O)N2CCCCCC2)c1	-1.72%
COc1ccc(NC(=O)CC2COc3ccccc3O2)c(OC)c1 (stereo unspecified)	2.64%
O=C1Cc2cc(S(=O)(=O)Nc3cccc(F)c3)ccc2N1	-4.43%
Cc1cc(NC(=O)/C=C/C(=O)N(CC(=O)NC2CCCC2)c2ccc(F)cc2)no1	5.36%
CC(C)c1nc(CNC(=O)CC2C(=O)NCCN2Cc2ccoc2)cs1 (stereo unspecified)	2.97%
CCOC(=O)[C@]12CCCC=C1N(Cc1ccc3c(c1)OCO3)C(=O)[C@H](CC(=O)N1CCN(C(=O)c3ccco3)CC1)C2	1.52%
CC1(Cc2ccccc2C#N)C(=O)Nc2ccc(-c3ccc4[nH]ccc4c3)cc21 (stereo unspecified)	-1.29%
O=C(Cc1ccccc1)n1nc(-c2ccccc2)nc1NCc1ccco1	17.4% (active)
Cc1c(C(=O)NCC2CC2)sc(=O)n1Cc1cccc(F)c1	15% (active)
Cc1ccc(CN2CCN(/N=C/c3ccco3)CC2)c(C)c1	-2.05%
O=C(NCc1ccccc1CN1CCCC1)C1CCN(S(=O)(=O)c2ccc(Cl)cc2)CC1	-12.7%
COCCCN(C(=O)CSCc1ccc(C)cc1)c1c(N)n(Cc2ccccc2)c(=O)[nH]c1=O	7.86%

SMILES	activation
O=C(NCCS(=O)(=O)N1CCN(c2ccc(F)cc2)CC1)c1ccc2c(c1)OCO2	5.83%
O=C(c1ccco1)N1CCN(CCOc2ccccc2)CC1	16.4% (active)
CC(=O)Oc1ccc2c(=O)oc(-c3ccc([N+](=O)[O-])cc3)nc2c1	6.81%
CC(=O)N1c2ccc(S(=O)(=O)N3CCC(C(=O)NCc4ccc(F)cc4)CC3)cc2CC1C (stereo unspecified)	5.7%
CCOc1ccc(CN(Cc2ccco2)C(c2cccs2)c2nnnn2C(C)(C)C)cc1 (stereo unspecified)	6.56%
OC(COCCC12CC3CC(CC(C3)C1)C2)CN1CCCCC1 (stereo unspecified)	-6.43%
CC(=O)OC(C(=O)NCCc1ccccc1)c1cccnc1 (stereo unspecified)	3.53%
Fc1ccc2[nH]c3c(N4CCSCC4)ncnc3c2c1	16.4% (active)
CCOC(=O)c1cccc(NC(=O)CN(c2ccc(C)cc2)S(=O)(=O)c2c(C)noc2C)c1	4.56%
O=C(CNCc1cccs1)Nc1cc(S(=O)(=O)N2CCCC2)ccc1Cl	17.4% (active)
C[C@@H]1C(c2ccc(F)cc2)=NN(c2ccc(Br)cc2)[C@H]1C(=O)N1CCOC1=O	-5.98%
C/C(CC(=O)NC(C)(C)C)=N\NC(=O)c1ccco1	5.46%
Cc1oc2nc(SCC(=O)NCc3cccnc3)nc(N)c2c1C	0.74%
COc1ccccc1/C=C/C(=O)NC(=S)N1CCOCC1	-0.42%
O=C(c1ccncc1)N1CCN(c2ccc3ccccc3n2)CC1	25.6% (active)
COC(=O)[C@@]1(Cc2ccc(F)cc2)[C@H]2c3cc(C(=O)N(C)C)n(CCc4c[nH]c5ccc(OC)cc45)c3C[C@H]2CN1C(=O)c1ccccc1	19.8% (active)
COc1ccc(-c2nc3cc([N+](=O)[O-])ccc3o2)cc1OC	15.3% (active)
Nc1cc(C(=O)N2CCN(c3ccccc3Cl)CC2)ccc1N1CC2CC(C1)c1cccc(=O)n1C2 (stereo unspecified)	17.7% (active)
CC(=O)c1ccc(NC(=O)C(C)OC(=O)c2ccc(NS(=O)(=O)c3ccc4[nH]c(=O)[nH]c4c3)cc2)cc1 (stereo unspecified)	-1.56%
COC(=O)C[C@H]1C[C@@H]2c3cc(NC(=O)Nc4ccccc4)ccc3O[C@@H]2[C@@H](CO)O1	2.06%
Cc1ccc(C(NC(=O)C2CCN(CCOc3ccc(Cl)cc3Cl)CC2)c2ccccn2)cc1 (stereo unspecified)	-3.52%
CCc1cc(C(c2ccccc2OC)N2CCOCC2)c(NC(=O)c2ccccc2)s1 (stereo unspecified)	-2.8%
CCC(C)c1ccc(O)c(/C=N/O)c1 (stereo unspecified)	-3.25%

SMILES	activation
O=C1N(Cc2ccc3c(c2)OCO3)c2ccccc2C1(O)c1c[nH]c2ccccc12 (stereo unspecified)	4.88%
COc1ccc(-c2cc(C(=O)N3CCN(Cc4ccc5c(c4)OCO5)CC3)on2)cc1OC	-7.64%
CCOC(=O)c1sc(NC(=O)CSc2n[nH]c(CC)n2)nc1C	-3.89%
CSc1ncnc2c1ncn2CCCNCc1cccs1	19.2% (active)
O=C(OCC(=O)N1CCN(C(=O)c2ccco2)CC1)c1c(Cl)cccc1Cl	-3.04%
COc1ccc(N(C(=O)CNC(=O)c2ccco2)C(C(=O)NCC2CCCO2)c2ccccc2)cc1Cl (stereo unspecified)	-3.88%
Cc1noc(C)c1S(=O)(=O)N(CC(=O)Nc1ccc2c(c1)OCCO2)c1ccc(C(C)C)cc1	18.8% (active)
Cc1oc2cc([N+](=O)[O-])c(O)c([N+](=O)[O-])c2c1C(=O)c1ccc(Br)cc1	-3.12%
CCCC(=O)N=c1sc2cccc(F)c2n1C	39.7% (active)
CCc1ccc2nc(Nc3ncc(C(C)=O)c(C)n3)nc(C)c2c1	-1.39%
S=C(Nc1ccc(Cl)cc1Cl)N1CCCC1	-3.15%
O=C(CCS(=O)(=O)c1cccc2nsnc12)N1CCN(c2ccccc2F)CC1	4.25%
Cc1ccc(NS(=O)(=O)c2cccs2)cc1S(=O)(=O)N1CCCCCC1	-1.7%
Cc1cccc(C)c1Cn1c(C)c(C(=O)NCc2cccc(Cl)c2)sc1=O	0.95%
CCCC1CCC(=NNC(=S)NCCc2ccccc2)CC1 (stereo unspecified)	0.18%
Cc1ccc(CC2(C)C(=O)Nc3ccc(OC(F)(F)F)cc32)cc1 (stereo unspecified)	-3.94%
CN(c1ccc(O)cc1)c1nc(-c2cccnc2)cs1	-2.76%
O=C1C2N=NN(CC(=O)N3N=C(c4cccc5ccccc45)CC3c3ccccc3)C2C(=O)N1c1ccccc1 (stereo unspecified)	2.13%
Cc1cc(C(=O)OC(C)C(=O)NC2CCCCC2C)c(C)o1 (stereo unspecified)	5.88%
CN(N)c1nc(N2CCCC2)nc(N2CCCC2)n1	3.15%
CCCC(=O)N1c2ccc(-c3csc(N)n3)cc2CC1C (stereo unspecified)	1.22%
COc1ccc(N)cc1NC(=O)CN1CCOCC1	-3.94%
CC(=O)c1cc(CN2CCC(n3nccc3NC(=O)c3ccccc3Cl)CC2)cs1	1.51%

SMILES	activation
CCCCn1c(N)c(N(CC(C)C)C(=O)CSc2ccc([N+](=O)[O-])cc2)c(=O)[nH]c1=O	20.3% (active)
COc1ccc(C)cc1NC(=O)CSc1nc(SC)ns1	-0.61%
Cn1ncc2c(N3CCCCC3)nc(NCCCO)nc21	1.52%
O=C(OCC(=O)N1CCOCC1)c1ccc2ccccc2c1	14.5% (active)
COc1ccccc1C(c1nnnn1CC1CCCO1)N1CCN(c2ccccc2)CC1 (stereo unspecified)	-1.76%
Cc1ccc(Cc2c(C)nc3nc(SCC(=O)NCCN4CCOCC4)nn3c2C)cc1	-7.66%
CC(C)Oc1ccc(Cc2n[nH]c(=S)n2Cc2ccccc2)cc1Cl	0.66%
CCn1nnc(NC(=O)c2c(OC)cccc2OC)n1	-1.47%
O=C(CSc1nnc(-c2ccncc2)o1)Nc1cccc(Cl)c1	-0.76%
CC(C)c1csc(CN2CCC(CO)(Cc3ccccc3)CC2)n1	-5.03%
CSc1nsc(SCC(=O)Nc2cc(C(=O)O)ccc2C)n1	15.6% (active)
Cc1ccc(C(=O)N2CCN(C3CCCCC3)CC2)s1	7.15%
Cc1ccccc1-n1nc(SCC(=O)O)sc1=S	-1.31%
C#CCSc1nnc(-c2sc3ccccc3c2Cl)o1	3.02%
CCn1c(SCC(=O)N2CCCC2=O)nc2ccccc21	15.3% (active)
CN(C)C(=O)c1nc2ccc(Cl)cn2c1CN1CCN(c2ncccn2)CC1	1.37%
CCOC(=O)[C@]12CCCC=C1N(CCC1=CCCCC1)C(=O)[C@H](CC(=O)NCCCCc1ccccc1)C2	3.93%
O=C(Nc1ccc(Cl)cc1)c1csc([C@H]2C[C@H](O)[C@@H](CO)O2)n1	4.98%
CC(C)(C)NC(=O)Cn1cnc2cc([N+](=O)[O-])ccc2c1=O	-0.6%
COc1ccc(-c2ccc(CN3C(C(C)C)C(=O)N(Cc4cn(CC5CCCCC5)nn4)CCS3(=O)=O)cc2)cn1 (stereo unspecified)	-1.52%
CCN(CC)CCn1cnc2c1c(=O)n(CCOC(=O)c1cc(OC)c(OC)c(OC)c1)c(=O)n2C	-1.4%
CCOC(=O)N1CCC(Nc2c(NCCCN3CCN(c4ccc(OC)cc4)CC3)c(=O)c2=O)CC1	4.04%
